# Measurements from PubChem BioAssay AID602258 (National Center for Advancing Translational Sciences (NCATS), 2012).
# Results filed as inconclusive are left out. Where a call stands in place of a potency, no number is given. Activity calls are given as the source filed them. Calls follow the shape of the dose curve; as a rule, active = well fitted activation curve with a large enough effect; inconclusive = small, poorly fitted or top-dose-only effect; inactive = no such curve, though single readings can be large or run the other way.
# Target: Relaxin receptor 2 (Homo sapiens) (UniProt Q8WXD0)
# Sequence (Q8WXD0 whole entry, looked up): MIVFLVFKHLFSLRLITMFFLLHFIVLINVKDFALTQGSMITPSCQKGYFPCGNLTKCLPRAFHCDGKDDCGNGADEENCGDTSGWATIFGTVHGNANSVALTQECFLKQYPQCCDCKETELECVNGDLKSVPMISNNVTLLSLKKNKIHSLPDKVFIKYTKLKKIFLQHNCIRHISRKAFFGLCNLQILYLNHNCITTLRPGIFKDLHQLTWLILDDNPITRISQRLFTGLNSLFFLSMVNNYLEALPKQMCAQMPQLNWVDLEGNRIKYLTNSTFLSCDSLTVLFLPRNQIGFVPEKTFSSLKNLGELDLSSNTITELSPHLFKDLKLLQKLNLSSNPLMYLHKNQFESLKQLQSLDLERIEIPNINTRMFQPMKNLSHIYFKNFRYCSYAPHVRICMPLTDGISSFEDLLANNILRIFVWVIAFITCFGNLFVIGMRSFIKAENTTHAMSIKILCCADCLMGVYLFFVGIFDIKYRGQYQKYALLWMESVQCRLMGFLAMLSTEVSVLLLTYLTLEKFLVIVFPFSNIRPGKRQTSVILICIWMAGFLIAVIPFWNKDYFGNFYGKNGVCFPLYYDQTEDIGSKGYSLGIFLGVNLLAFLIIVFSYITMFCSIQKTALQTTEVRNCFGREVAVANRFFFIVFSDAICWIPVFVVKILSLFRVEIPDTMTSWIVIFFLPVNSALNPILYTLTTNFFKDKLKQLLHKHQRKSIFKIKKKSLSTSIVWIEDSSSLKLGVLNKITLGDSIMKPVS
# Experiment: qHTS Assay for Agonists of the Relaxin Receptor RXFP1: RXFP2 SAR
# Settings: HEK293 RXFP2 cAMP TR-FRET agonist, 30 min; series mostly up to 78.1 µM
# From the text: The relaxin hormone is involved in the variety of biological functions in normal tissues and diseases. The role of relaxin is well-established in female reproduction and parturition, mammary gland and endometrial development, maintenance of myometrial quiescence during pregnancy. Relaxin signaling through its G protein-coupled receptor (GPCR) RXFP1 results in ECM remodeling through regulation of collagen deposition, cell invasiveness, proliferation and overall tissue homeostasis. […] Recombinant human relaxin (rhRlx) is currently being tested in clinical trials as a protective agent in congestive heart failure, in treating severe preeclampsia, and as an anti-fibrotic agent in systemic sclerosis. Upon relaxin binding RXFP1 activation leads to the activation of adenylate cyclase (AC) via Gs. cAMP will activate PKA, which phosphorylates many signaling proteins. Thus, detection of cAMP increase is an easy and reliable indication of relaxin receptor activation. To screen for agonists of the relaxin receptor, a HEK293T cell line stably transfected with RXFP1 was used. RXFP1 activation was assayed by changes in cAMP levels as detected with a time-resolved fluorescence energy transfer (TR-FRET) cAMP detection kit. This assay measures activation of a cell expressing RXFP2, another GPCR targeted by relaxin, to determine the selectivity of compounds for RXFP1. NIH Chemical Genomics Center [NCGC] NIH Molecular Libraries Probe Production Centers Network [MLPCN] MLPCN Grant: R03 MH085705-01A1 Assay Submitter (PI): Alexander Agoulnik
# This is a cell-based assay for cAMP second messenger response to screen for agonists of the RXFP2 receptor. The assay was conducted in the presence of a PDE4 inhibitor (Ro 20174). The cells were lysed and the cAMP levels were measured with a TR-FRET cAMP kit. Presence of cAMP in the cell lysate disrupts binding between the cryptate-labeled anti-cAMP and d2-labeled cAMP pair, leading to a decrease in the TR-FRET signal. Data were normalized to the controls for basal activity (buffer only) and 100% activity (29 nM porcine relaxin). The EC50 values were determined from concentration-response data modeled with the standard Hill equation 1536-well assay protocol for the HEK293 RXFP2 cAMP assay: (1) Add 3 ul HEK293 RXFP2 cell culture. 2000 cells/well in DMEM/F12, 10% FBS, 1x Pen/Strep (dispensed offline with MultiDrop Combi). (2) Incubate 16-24 hr at 37C, 5% CO2. (3) Add 1 ul 400uM Ro20174 in DPBS, 0.05% BSA, 0.005% Tween 20. (3) Add 23 nl compounds in DMSO solution. Final concentration was 0.5 - 58 uM. (4) Incubate 30 min at 37C, 5% CO2. (5) Add 1 ul cAMP-d2 in lysis buffer (HTRF cAMP HiRange kit, CisBio). (6) Add 1 ul anti-cAMP antibody-cryptate in lysis buffer (HTRF cAMP HiRange kit, CisBio). (7) Incubate 30 min at room temperature. (6) Detect the assay plate in a ViewLux plate reader (PerkinElmer) with Ex=320 nm, Em1=615 nm and Em2=665 nm. Keywords: relaxin, RXFP1, RXFP2, G-protein coupled receptor, cAMP, agonist, high throughput screening, MLSMR, MLSCN, NIH Roadmap, qHTS and NCGC
row,SMILES,Potency
1,CCOc1ccccc1C(=O)Nc1ccccc1CNc1cccc(S(=O)(=O)C(F)(F)F)c1,inactive
2,CCOc1ccccc1C(=O)Nc1cnccc1C(=O)Nc1cccc(S(=O)(=O)C(F)(F)F)c1,inactive
3,O=C(Nc1ccccc1)c1ccccc1NC(=O)C1CCCCC1,inactive
4,CCSc1ccccc1C(=O)Nc1ccccc1C(=O)Nc1cccc(S(=O)(=O)C(F)(F)F)c1,inactive
5,CCOc1ccccc1C(=O)Nc1ccncc1C(=O)Nc1cccc(S(=O)(=O)C(F)(F)F)c1,9.4 µM (active)
6,O=C(Nc1cccc(SC(F)(F)F)c1)c1ccccc1NC(=O)C1CCCCC1,inactive
7,O=C(Nc1cccc(C(F)(F)F)c1)c1ccccc1NC(=O)C1CCCCCC1,inactive
8,Cc1ccccc1NC(=O)c1ccccc1NC(=O)C1CCCCC1,inactive
9,COc1ccccc1CNc1ccccc1C(=O)Nc1cccc(C(F)(F)F)c1,inactive
10,O=C(Nc1cccc(F)c1)c1ccccc1NC(=O)C1CCCCC1,inactive
11,CSc1cccc(NC(=O)c2ccccc2NC(=O)C2CCCCC2)c1,inactive
12,COc1cccc(OC)c1C(=O)Nc1ccccc1C(=O)Nc1cccc(C(F)(F)F)c1,inactive
13,O=C(Nc1cccc(C(F)(F)F)c1)c1ccccc1NC(=O)C1CC1,inactive
14,O=C(Nc1cccc(-c2ccccc2C(F)(F)F)c1)c1ccccc1NC(=O)C1CCCCC1,inactive
15,Cc1ccc(NC(=O)c2ccccc2NC(=O)C2CCCCC2)cc1,inactive
16,O=C(Nc1cccc(-c2ccccc2)c1)c1ccccc1NC(=O)C1CCCCC1,inactive
17,COc1ccccc1C(=O)Nc1cccc(C(=O)Nc2cccc(C(F)(F)F)c2)c1,inactive
18,CC(C)Oc1ccccc1C(=O)Nc1ccccc1C(=O)Nc1cccc(C(F)(F)F)c1,inactive
19,O=C(Nc1cccc(C(F)(F)F)c1)c1ccccc1NC(=O)C1CCCCC1,inactive
20,O=C(Nc1cccc([N+](=O)[O-])c1)c1ccccc1NC(=O)C1CCCCC1,inactive
